CYP2C9 act: activators of human CYP2C9 | activation factor at 5 µM | P11712 | recombinant CYP2C9, luciferin-H conversion, luminescence; hits give high values; factor 1 = untreated enzyme, 0 = blocked | 96,000 tested, 1.4% active;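 active = activation factor of 2 or more for CYP2C9 at a 5 µM dose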
CYP2C19 inh: inhibitors of human CYP2C19; P33261; CYP2C19 Supersomes, luciferin-H EGE luminescence, 30 min; AID 778; 96,000 tested, 21% active; inhibition, % at 5 µM;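 active = CYP2C19 inhibition above a set limit at 5 µM in the primary screen, cut at about 50% in these data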
CYP2C19 act: increases human CYP2C19 enzyme activity; P33261; recombinant CYP2C19, luciferin-H EGE luminescence; hits give high values; 0 = fully inhibited enzyme, 1 = untreated enzyme; activation factor at 5 µM; 96,000 tested, under 10 active;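 active = activation factor of at least 2 at 5 µM in the primary screen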
sEH inhibitor: blocks human soluble epoxide hydrolase activity; P34913; recombinant human sEH enzymatic activity assay; inhibition, % at 2 µM; 91,000 tested, 0.34% active; AID 707; in the data active = inhibition above about 80%
Target sequence (P34913 whole entry, looked up): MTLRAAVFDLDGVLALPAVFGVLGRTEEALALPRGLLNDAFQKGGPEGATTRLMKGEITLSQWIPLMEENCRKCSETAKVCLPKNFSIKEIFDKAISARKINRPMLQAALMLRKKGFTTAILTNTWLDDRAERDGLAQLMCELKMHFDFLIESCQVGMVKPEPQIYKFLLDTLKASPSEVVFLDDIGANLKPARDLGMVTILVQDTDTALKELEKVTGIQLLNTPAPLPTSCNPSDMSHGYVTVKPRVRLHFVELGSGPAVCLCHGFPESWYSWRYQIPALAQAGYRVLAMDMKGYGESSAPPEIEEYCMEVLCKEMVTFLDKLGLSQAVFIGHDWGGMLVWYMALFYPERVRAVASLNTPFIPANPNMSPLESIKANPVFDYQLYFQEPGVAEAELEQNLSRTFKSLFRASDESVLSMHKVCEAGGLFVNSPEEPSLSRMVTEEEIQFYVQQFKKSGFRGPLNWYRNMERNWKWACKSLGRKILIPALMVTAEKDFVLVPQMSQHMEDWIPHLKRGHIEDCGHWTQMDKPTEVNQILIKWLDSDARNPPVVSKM
sEH act: soluble epoxide hydrolase (human) activation; activation, % at 2 µM; P34913; 91,000 tested, 0.04% active; purified human sEH enzymatic activity, activator screen; in the data active = activation above about 37%
CYP2C9 inhib: inhibitors of human CYP2C9 | 96,000 tested, 20% active | CYP2C9 Supersomes, luciferin-H conversion, luminescence | inhibition, % at 5 µM | P11712;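 active = blocking of liver enzyme CYP2C9 beyond about 50% at 5 µM, limit read from the data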
Hits are given with their value; i = inactive; nt = no result given. A selection: hits, their analogues and other compounds. The true share with any hit is near 27%.

SMILES	CYP2C9 act	CYP2C19 inh	CYP2C19 act	sEH inhibitor	sEH act	CYP2C9 inhib
Cc1cc(C)n(C(=O)c2ccc(NC(=O)C3CC3)cc2)n1	2.2	i	i	i	i	i
S=C(c1ccc(-c2cc(Cl)ccc2Cl)o1)N1CCOCC1	i	i	i	nt	nt	i
O=C1NC2(CCCCCC2)Cc2ccccc21	i	i	i	i	i	i
O=c1cc(N2CCc3ccccc32)[nH]c(=O)n1Cc1ccc(F)cc1	i	i	i	i	i	i
COc1ccc(CCNc2nc(N3CCCCC3)nc(N3CCCCC3)n2)cc1OC	i	81.9	i	i	i	72.1
CCCC(=O)N1CCN(c2nc(CC(C)C)c3c(c2C#N)CCC3)CC1	i	89	i	i	i	89
CCOc1cccc2c1OC1(C)CC2NC(=O)N1c1cccc(F)c1 (stereo unspecified)	i	i	i	i	i	i
CC(C)n1cnc2cc(NCc3ccccn3)ccc21	i	i	i	i	i	i
COc1ccc(N(CC(O)CN2C(=O)NC(C)(C)C2=O)S(=O)(=O)c2ccc(C)cc2)cc1 (stereo unspecified)	i	61	i	i	i	66
CN(C)c1nc(C(N)=O)nc(N2CCOCC2)n1	i	i	i	i	i	i
COc1cc([C@H]2[C@@H]3CCCC[C@]3(O)CCN2CC(=O)Nc2ccc(C)cc2)ccc1O	i	63	i	i	i	74
COc1cccc(OC)c1C(=O)N1CCN(S(=O)(=O)c2ccc(C)cc2)CC1	i	i	i	i	i	i
CCOC(=O)CN1C(=O)C(Sc2n[nH]c(-c3cccc(C)c3)n2)CCc2ccccc21 (stereo unspecified)	i	57	i	i	i	85
COC(=O)C1CCN(C(=O)COC(=O)CC(NC(N)=O)c2ccc(Cl)cc2)CC1 (stereo unspecified)	i	i	i	nt	nt	i
CCN(CC)CCn1c(O)c(N=O)c2ccccc21	i	i	i	nt	nt	i
COc1ccc(-n2c(Cc3cccn3C)nnc2SCC(=O)Nc2ccc(C)cc2)cc1	i	i	i	nt	nt	52.6
CCc1c(C)nc(SCCOc2ccc(OC)cc2)[nH]c1=O	i	66	i	i	i	62
Cc1ccc(OCCSc2nnc(-c3ccncc3)n2C)cc1	i	93	i	i	i	i
Cc1c(C(=O)Nn2cnnc2)oc2ccccc12	i	74.3	i	i	i	i
CCC(C)c1ccc(NC(=O)C2CCN(c3ncccn3)CC2)cc1 (stereo unspecified)	nt	nt	nt	98.8	i	nt
COc1ccc(CN2CC(C(=O)NCCCN3CCOCC3)CC2=O)cc1 (stereo unspecified)	i	i	i	i	i	i
COc1ccc(CNC(=O)Nc2cccc(C)c2)cc1	i	i	i	i	i	i
Cc1noc(C)c1C(=O)OCC(=O)NCCC1=CCCCC1	i	70	i	i	i	i
c1cnc2ccc(C(c3nnnn3C3CCCC3)N3CCN4CCCC4C3)cc2c1 (stereo unspecified)	i	i	i	i	i	i
O=C(NCC(c1cccnc1)N1CCN(c2ccccc2F)CC1)c1ccco1 (stereo unspecified)	i	i	i	i	i	i
SMILES	CYP2C9 act	CYP2C19 inh	CYP2C19 act	sEH inhibitor	sEH act	CYP2C9 inhib
CCOc1ccccc1-n1c(N)c(C(N)=O)sc1=S	i	i	i	i	i	i
Cc1ccc(C(=O)OCC(=O)Nc2ccccc2C(F)(F)F)cc1S(=O)(=O)N1CCOCC1	i	i	i	i	i	i
COc1cccc(-n2c(C)nc3cc(C(=O)O)ccc32)c1	i	i	i	i	i	i
Cc1onc(-c2c(Cl)cccc2Cl)c1C(=O)Nn1cnnc1	i	i	i	i	i	i
COc1ccc(C(=O)Nc2cccc(-c3nnc(-c4ccco4)o3)c2)cc1	i	i	i	i	i	60
COC(=O)c1nnn(-c2nonc2N)c1-c1cccs1	i	i	i	i	i	i
Cc1ccccc1Nc1nc(N)nc(CN(C)c2ccccc2)n1	i	i	i	nt	nt	i
Cc1cc(N2CCN(C(=O)c3ccco3)CC2)nc(-c2ccccc2)n1	i	74	i	nt	nt	55
CCOc1ccc(NC(=O)CSc2nnnn2CC(=O)O)cc1	nt	nt	nt	i	i	nt
O=C(NCC(=O)N(c1cccc(F)c1)C(C(=O)NCC1CCCO1)c1ccccc1)c1ccco1 (stereo unspecified)	i	i	i	nt	nt	i
CCC(=O)c1ccc(N2CCCC2)c(F)c1	nt	nt	nt	i	38.7	nt
CCc1cccc2c(=O)c(C(=O)N3CCOCC3)c[nH]c12	i	i	i	i	i	i
N#Cc1c(N)n(CCCN2CCOCC2)c2nc3ccccc3nc12	i	88.7	i	i	i	i

Screens as filed in PubChem BioAssay.
